Source: PubChem
BoNT A protease: BoNT A light chain protease inhibition | multiplex microsphere protease substrate cleavage, flow cytometry | inhibition, % at 10 µM | 360,000 tested, 0.17% active
Anthrax LF inh2: blocks Bacillus anthracis lethal factor protease | P15917 | multiplex microsphere protease cleavage assay, LF | inhibition, % at 10 µM | 360,000 tested, 0.12% active | AID 588501
Bead autofluor: flagged as autofluorescent in microsphere protease counterscreen; fluorescence intensity (concentration not given with the values); 360,000 tested, 3.1% active; compound autofluorescence counterscreen, microsphere flow cytometry; active compounds read high; AID 624483; in the data active = fluorescence intensity above about 16000; inconclusive = no clear call, values can overlap the other calls
BoNT-F LC inh: blocks Botulinum neurotoxin F light chain protease | Multiplex microsphere protease cleavage assay, flow cytometry | inhibition, % at 10 µM | 360,000 tested, 0.22% active; in the data active = inhibition above about 35%, passing the limit was not always enough; inconclusive = no clear call, values can overlap the other calls
Vc quorum ag: inducers of Vibrio cholerae quorum light production without autoinducers; activation, % at 18.7 µM; V. cholerae BH1578 lux reporter, luminescence, 6 h; 350,000 tested, 0.16% active; in the data active = activation mostly above about 9.7%, no sharp cut-off; inconclusive = no clear call, values can overlap the other calls; inactive = mostly below about 3.7%
A number is an active result; – = inactive; ? = inconclusive; · = not tested or not shown. A selection: hits, their analogues and other compounds. The true share with any hit is near 3.5%. Rule as the data show it, unless noted: active = inhibition above about 30%; inconclusive = no clear call, values can overlap the other calls; inactive = below that.

SMILES	BoNT A protease	Anthrax LF inh2	Bead autofluor	BoNT-F LC inh	Vc quorum ag
O=C(c1ccccn1)N1CCN(c2cccc(C(F)(F)F)c2)CC1	–	–	–	–	–
CCN(CC)CCN(Cc1cc2cc3c(cc2[nH]c1=O)OCCO3)C(=O)NC1CCCCC1	–	–	–	–	·
CCn1c(CSc2nc3ccccc3s2)nnc1SCC(N)=O	–	–	20063	–	–
Cc1ccc2nc(N/C(=N/S(=O)(=O)c3cccs3)c3ccccc3Cl)sc2c1	–	–	–	–	–
CC(C)c1ccc(O)c(NC(=O)c2cccnc2)c1	–	–	20393	–	–
CC(=O)NC(c1cccc(F)c1)c1nc(-c2cc(F)cc(Cl)c2)cs1 (configuration not stated)	–	–	–	–	–
CC1CCCN(c2c([N+](=O)[O-])c(=O)oc3ccccc23)C1 (configuration not stated)	?	–	23803	–	–
COc1ccc(NC(=O)C(C)NS(=O)(=O)c2ccc(NC(C)=O)cc2)cc1Cl (configuration not stated)	–	–	23479	–	–
O=S1(=O)CC2(N3CCOCC3)CCCCCCC21 (configuration not stated)	–	–	23822	–	–
Cc1ccccc1OCCCN1CCCC1	?	–	17560	–	–
N#Cc1ccc(CN2CCN(C(=O)c3ccccc3)CC2)c(Cl)c1	?	–	21609	–	–
O=C(CCC(=O)OCC(=O)c1cccc([N+](=O)[O-])c1)Nc1ccccc1Cl	–	–	25045	–	–
CC(C)C(=O)Nc1ccccc1Cc1ccccc1	–	–	–	–	–
COC(=O)c1cccc(NC(=O)CSc2nnnn2C)c1	–	–	–	–	–
CCc1nnc(SCCSc2nnc(CC)n2N)n1N	–	–	–	–	–
Cn1c(=O)oc2cc(S(=O)(=O)N3CCCCC3)ccc21	–	–	–	–	–
CCN(Cc1nc2ccccc2c(=O)[nH]1)C(=O)c1cc2c(s1)CCCCC2	–	–	–	–	–
CCOC(=O)CSc1nnc2n(C3CCCCC3)c(=O)c3c4c(sc3n12)CCCC4	–	–	23468	–	–
CC1(C)CC(=O)c2c(O)cc(OCc3ccc(Br)cc3)cc2O1	–	–	22502	–	–
Cc1cccc(NC(=S)NCC(c2cccnc2)N(C)C)c1C (configuration not stated)	–	–	–	–	–
COc1cccc(CNC(=O)Cn2ncn3cccc3c2=O)c1OC	–	–	–	–	–
CCOC(=O)C1(S(=O)(=O)c2ccccc2)CCN(Cc2ccc(Cl)cc2)CC1	–	–	–	–	–
Cc1cccc2sc(NS(C)(=O)=O)nc12	–	–	–	–	–
COc1ccc(CNc2ccc(C)c(C)c2)cc1	–	–	–	–	–
COc1ccc2c(c1OC)C(=O)OC2Nc1nc(-c2cccc([N+](=O)[O-])c2)cs1 (configuration not stated)	–	–	–	?	–
SMILES	BoNT A protease	Anthrax LF inh2	Bead autofluor	BoNT-F LC inh	Vc quorum ag
Cn1cnnc1SCC(=O)c1ccc2c(c1)OCCO2	–	–	16723	–	–
NC(=O)c1ccc(/C(N)=N/S(=O)(=O)c2cc(C(F)(F)F)cc(C(F)(F)F)c2)cc1	–	–	–	–	–
Fc1ccc(-c2cc(C(F)(F)F)nc(-n3cccn3)n2)cc1	–	–	–	–	–
COc1ccc(-c2nc3ccccc3nc2-c2ccccc2)cc1OC	·	·	·	·	–
O=C(NC1CCCC1)c1cc2nc(-c3ccccc3)cc(-c3ccccc3)n2n1	–	–	–	–	–
CC(=O)Nc1ccc(S(=O)(=O)N2CCN(C(=O)c3cccnc3)CC2)cc1	–	–	23558	–	–
Cc1ccc(OCc2ccc(C(=O)Nc3c(C)nn(Cc4c(F)c(F)c(F)c(F)c4F)c3C)o2)c([N+](=O)[O-])c1	–	–	23883	–	–
COc1cc(Br)cc(CN2CCN(C)CC2)c1O	?	–	22111	–	–
CCOC(=O)C(C)NC(=O)CCc1nnc2ccc(N3CCC(C)CC3)nn12 (configuration not stated)	–	–	–	37.2	–
O=C(CSc1ncn[nH]1)N1CCN(S(=O)(=O)c2ccc(Cl)cc2)CC1	–	–	21069	–	–
O=C1OCC2=C1C(c1ccccc1)CC(=O)N2c1ccccc1 (configuration not stated)	–	–	–	–	–
CC(=O)c1cccc(NC(=O)c2nc(-c3ccccc3)oc2C)c1	–	–	–	–	–
CSc1nnc(-c2cnccn2)n1C	–	–	23864	–	–
Cn1c(=O)cc(OCCCC(=O)Nc2ccc3c(c2)OCCO3)c2ccccc21	–	–	21630	–	–
